# Counter-ions that a name gives are not always drawn.
# Test system: Saccharomyces cerevisiae
# Assay: fraction of cells in G1 phase (DNA content, flow cytometry); higher = more cells with unreplicated DNA (G1 delay)
# Settings: temperature: 30 C; YPD; BY4741 PDR5+ SNQ2+; drug added to: actively dividing cells; 4.33 h
# Description: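 S. cerevisiae cultures in YPD at 30°C were treated with each drug of the Enzo FDA-approved library at 20 µg/ml (final µM given per drug). Cells were fixed after 6–7 h (S1) or 6 h (S2), or after 4.33 h for BY4741 (S3), then stained with SYTOX Green. %G1 is the Dean-Jett-Fox G1 peak area divided by the G1+G2/M peak areas, written as a fraction and averaged over at least two independent experiments. DMSO reference: mean ~0.49; >0.60 is called High G1 and <0.3876 Low G1. Scale: lower means mitotic delay.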
row,SMILES,fraction of cells in G1 phase
1,CO[C@@]12[C@H](COC(N)=O)C3=C(C(=O)C(C)=C(N)C3=O)N1C[C@@H]1N[C@@H]12 [Mitomycin c] (59.8203 µM),0.399
2,CC(C)(C)C(=O)C(Oc1ccc(Cl)cc1)n1ccnc1 (stereo not given) [Climbazole] (68.3135 µM),0.496
3,CC(=O)[C@H]1CC[C@H]2[C@@H]3CCC4=CC(=O)CC[C@]4(C)[C@H]3CC[C@]12C [Progesterone] (63.5987 µM),0.501
4,CC(=O)[C@]1(O)Cc2c(O)c3c(c(O)c2[C@@H](O[C@H]2C[C@H](N)[C@H](O)[C@H](C)O2)C1)C(=O)c1ccccc1C3=O [Idarubicin] (40.2005 µM),0.14

# Same assay, conditions: temperature: 30 C; YPD; JTY2953 pdr5 snq2 (sensitized); drug added to: actively dividing cells; 6 h
row,SMILES,fraction of cells in G1 phase
1,OCCN1CCN(CCCN2c3ccccc3Sc3ccc(C(F)(F)F)cc32)CC1 [Fluphenazine 2HCl] (45.711 µM),0.327
2,CC(C)(C)C(=O)C(Oc1ccc(Cl)cc1)n1ccnc1 (stereo not given) [Climbazole] (68.3135 µM),0.833
3,CC(=O)[C@H]1CC[C@H]2[C@@H]3CCC4=CC(=O)CC[C@]4(C)[C@H]3CC[C@]12C [Progesterone] (63.5987 µM),0.693
4,O=C1Nc2ccc(Cl)cc2[C@@](C#CC2CC2)(C(F)(F)F)O1 [Efavirenz] (63.355 µM),0.4
5,COc1cccc2c1C(=O)c1c(O)c3c(c(O)c1C2=O)C[C@@](O)(C(=O)CO)C[C@@H]3O[C@H]1C[C@H](N)[C@H](O)[C@H](C)O1 [Doxorubicin HCl] (34.4828 µM),0.618
6,CCCCCCCCCCCCCCCCOP(=O)([O-])OCC[N+](C)(C)C [Miltefosine] (49.0703 µM),0.596

# Same assay, conditions: temperature: 30 C; YPD; JTY2953 pdr5 snq2 (sensitized); drug added to: cultures diluted from stationary phase; 6-7 h
row,SMILES,fraction of cells in G1 phase
1,NCCCC(O)(P(=O)(O)O)P(=O)(O)O [Alendronate] (80.6158 µM),0.456
2,CC(=O)OCC[N+](C)(C)C [Acetylcholine Cl] (136.789 µM),0.483
3,OCCN1CCN(CCCN2c3ccccc3Sc3ccc(C(F)(F)F)cc32)CC1 [Fluphenazine 2HCl] (45.711 µM),0.862
4,CC(C)Cn1cnc2c(N)nc3ccccc3c21 [Imiquimod] (83.2257 µM),0.484
5,C=C(CC)C(=O)c1ccc(OCC(=O)O)c(Cl)c1Cl [Ethacrynic acid] (65.9752 µM),0.513
6,C[C@]12C[C@H](O)[C@H]3[C@@H](CCC4=CC(=O)CC[C@@]43C)[C@@H]1CC[C@@H]2C(=O)CO [Corticosterone] (57.7249 µM),0.512
7,Nc1ncnc2c1ncn2[C@@H]1O[C@H](CO)[C@@H](O)[C@@H]1O [Vidarabine] (74.8374 µM),0.481
8,C[C@]12CCC(=O)C=C1CC[C@@H]1[C@@H]2[C@@H](O)C[C@@]2(C)[C@H]1CC[C@]2(O)C(=O)CO [Hydrocortisone] (55.1769 µM),0.483
9,CO[C@@]12[C@H](COC(N)=O)C3=C(C(=O)C(C)=C(N)C3=O)N1C[C@@H]1N[C@@H]12 [Mitomycin c] (59.8203 µM),0.273
10,CC(C)(C)C(=O)C(Oc1ccc(Cl)cc1)n1ccnc1 (stereo not given) [Climbazole] (68.3135 µM),0.719
11,COC(=O)c1ccccc1O [Methyl salicylate] (131.448 µM),0.513
12,O=C(O)c1cc(=O)c2c(OCC(O)COc3cccc4oc(C(=O)O)cc(=O)c34)cccc2o1 [Disodium cromoglycate] (39.0365 µM),0.529
13,CC(=O)O[C@]1(C(C)=O)CC[C@H]2[C@@H]3C=C(Cl)C4=CC(=O)CC[C@]4(C)[C@H]3CC[C@@]21C [Chlormadinone acetate] (44.5442 µM),0.577
14,CC(N/C(=N\C#N)Nc1ccncc1)C(C)(C)C (stereo not given) [Pinacidil] (81.5229 µM),0.51
15,CC(C(=O)O)c1ccc(-c2ccccc2)c(F)c1 (stereo not given) [Flurbiprofen] (81.8773 µM),0.524
16,CCCNCC(O)COc1ccccc1C(=O)CCc1ccccc1 (stereo not given) [Propafenone] (58.5652 µM),0.489
17,CC(=O)[C@H]1CC[C@H]2[C@@H]3CCC4=CC(=O)CC[C@]4(C)[C@H]3CC[C@]12C [Progesterone] (63.5987 µM),0.607
18,Clc1ccc2c(c1)CCc1cccnc1C2=C1CCNCC1 [Desloratadine] (64.3439 µM),0.5
19,CC(C)(C)NC(=O)[C@H]1CC[C@H]2[C@@H]3CC[C@H]4NC(=O)C=C[C@]4(C)[C@H]3CC[C@]12C [Finasteride] (53.6833 µM),0.558
20,O=NN(CCCl)C(=O)NC1CCCCC1 [Lomustine] (85.5799 µM),0.451
21,O=C1Nc2ccc(Cl)cc2[C@@](C#CC2CC2)(C(F)(F)F)O1 [Efavirenz] (63.355 µM),0.879
22,CCCCc1nc(Cl)c(CO)n1Cc1ccc(-c2ccccc2-c2nnn[nH]2)cc1 [Losartan potassium] (43.3825 µM),0.487
23,COc1cc(C(=O)OCCCN2CCCN(CCCOC(=O)c3cc(OC)c(OC)c(OC)c3)CC2)cc(OC)c1OC [Dilazep] (33.074 µM),0.47
24,COc1cccc2c1C(=O)c1c(O)c3c(c(O)c1C2=O)C[C@@](O)(C(=O)CO)C[C@@H]3O[C@H]1C[C@H](N)[C@H](O)[C@H](C)O1 [Doxorubicin HCl] (34.4828 µM),0.64
25,CC(=O)O[C@]1(C(C)=O)CC[C@H]2[C@@H]3C=C(Cl)C4=CC(=O)[C@@H]5C[C@@H]5[C@]4(C)[C@H]3CC[C@@]21C [Cyproterone acetate] (47.9675 µM),0.597
26,C[N+](C)(C)CCOC(N)=O [Carbamylcholine Cl] (135.871 µM),0.506
27,CNNCc1ccc(C(=O)NC(C)C)cc1 [Procarbazine HCl] (90.3731 µM),0.49
28,CC(=O)[C@]1(O)Cc2c(O)c3c(c(O)c2[C@@H](O[C@H]2C[C@H](N)[C@H](O)[C@H](C)O2)C1)C(=O)c1ccccc1C3=O [Idarubicin] (40.2005 µM),0.291
29,CCCCCCCCCCCCCCCCOP(=O)([O-])OCC[N+](C)(C)C [Miltefosine] (49.0703 µM),0.858
30,CN1CCN(c2c(F)cc3c(=O)c(C(=O)O)cn(CCF)c3c2F)CC1 [Fleroxacin] (54.1497 µM),0.479

# Source: the supplement of paper PMC3342239
